The source of these data is PubChem BioAssay (NCI).

Among the test systems are NCI-H23 lung; NCI-H226 lung; NCI-H322M lung; HOP-62 NSCLC; NCI-H460 lung; HOP-92 NSCLC; NCI-H522 lung; A549/ATCC NSCLC; 786-0 renal; COLO 205 colon; DU-145 prostate; K-562 leukemia; MALME-3M melanoma; MDA-MB-231 breast; RXF 393 renal; SF-268 CNS; SF-295 CNS; SF-539 CNS; UACC-257 melanoma; M14 melanoma.
What all share (experiment): NCI-60 one-dose screen, 48 h (100 = growth as untreated, 0 = no growth, -100 = all killed)
Settings in all cases: 10 µM unless noted

This is part of a sample that, as a whole, favours compounds with a hit. Of some 83,000 tested, about 20% had one in any assay.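 In brief: 96-well plates, 48 h treatment, single concentration, percent growth endpoint.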 A number with no mark means an inactive call. The source made the active and inactive calls. Rule for the calls: active = growth percent below 10; inactive = the rest.

`COc1ccc(C(=O)COc2ccc(/C=C3\Oc4ccc(Cl)cc4C3=O)cc2)cc1`: the growth was 67.6% in the assay with NCI-H23 lung; 92% with NCI-H226 lung; 96.6% in the assay with NCI-H322M lung; 100% with HOP-62 NSCLC; 111% with NCI-H460 lung; 48.9% in the assay on HOP-92 NSCLC. In addition, the growth was 80.5% in the assay on NCI-H522 lung; 95.1% in the assay with A549/ATCC NSCLC; 106% with 786-0 renal; 96% with COLO 205 colon; 107% in the assay with DU-145 prostate; 16.7% in the assay on K-562 leukemia. Also, the growth with MALME-3M melanoma is 115%; in the assay with MDA-MB-231 breast it was 86.8%; with RXF 393 renal, 101%; in the assay with SF-268 CNS, 108%; with SF-295 CNS, 92.7%; in the assay with SF-539 CNS, 86.3%. Besides, the growth is 89.9% in the assay with UACC-257 melanoma and 104% in the assay with M14 melanoma.
As to `C=C1C(=O)O[C@H]2[C@H]1CC/C(Cn1cc(Cn3ccc4ccccc43)nn1)=C\CC[C@@]1(C)O[C@@H]21`, the growth in the assay with NCI-H23 lung was 45.6%; in the assay on NCI-H226 lung, 76.8%; in the assay with NCI-H322M lung it was 79.7%; in the assay with HOP-62 NSCLC, 77.5%; with NCI-H460 lung it was 86.5%; in the assay on HOP-92 NSCLC, -36.3% (active). In addition, the growth is -60.6% (active) in the assay with NCI-H522 lung; 62% in the assay with A549/ATCC NSCLC; -19.5% (active) in the assay on 786-0 renal; -71.4% (active) with COLO 205 colon; 18.1% in the assay with DU-145 prostate; -16.5% (active) with K-562 leukemia. Besides, the growth with MALME-3M melanoma was -54.5% (active); with MDA-MB-231 breast it was -24.8% (active); in the assay with RXF 393 renal it was -22.9% (active); with SF-268 CNS, 39.9%; with SF-295 CNS, 76.2%; in the assay on SF-539 CNS, -62.8% (active). For the same molecule, the growth with UACC-257 melanoma is 41.3%; in the assay with M14 melanoma it was 14.4%.
Take `COc1ccc(-c2cn3c(ccc4ccccc43)n2)cc1`: the growth is 97.5% with NCI-H23 lung; 88% in the assay with NCI-H226 lung; 87.3% in the assay with NCI-H322M lung; 80.6% in the assay with HOP-62 NSCLC; 97.7% with NCI-H460 lung; 92.1% in the assay on HOP-92 NSCLC. Moreover, the growth was 87.5% with NCI-H522 lung; 107% in the assay on A549/ATCC NSCLC; 111% in the assay with 786-0 renal; 112% in the assay with COLO 205 colon; 104% in the assay with DU-145 prostate; 94.7% in the assay with K-562 leukemia. For the same molecule, the growth in the assay with MALME-3M melanoma was 106%; in the assay with MDA-MB-231 breast, 83.3%; in the assay on RXF 393 renal, 121%; with SF-268 CNS it was 101%; in the assay on SF-295 CNS, 89.9%; in the assay with SF-539 CNS, 90.5%. The growth was 118% with UACC-257 melanoma and 112% in the assay on M14 melanoma.
As for `Nc1cc(-c2nc3sccn3c2-c2ccnc(NCCCNS(=O)(=O)c3ccc(F)cc3)n2)ccc1F`, the growth with NCI-H23 lung was 63.5%; in the assay with NCI-H226 lung, 50.7%; with NCI-H322M lung, 69.9%; in the assay with HOP-62 NSCLC, 78.1%; with NCI-H460 lung, 47.4%; in the assay with HOP-92 NSCLC, 96.9%. The growth in the assay with NCI-H522 lung is 48%; in the assay on A549/ATCC NSCLC, 41.4%; in the assay on 786-0 renal, 61.3%; in the assay with COLO 205 colon, 32.4%; in the assay on DU-145 prostate, 58.6%; in the assay on K-562 leukemia, 26.8%. Also, the growth with MALME-3M melanoma was 37.1%; with MDA-MB-231 breast it was 62.5%; with RXF 393 renal it was 52.1%; in the assay on SF-268 CNS it was 62%; with SF-295 CNS, 67.5%; in the assay on SF-539 CNS it was 73.2%. In addition, the growth in the assay with UACC-257 melanoma was 57.9%; with M14 melanoma, 31%.
For the molecule `O=C1c2c[n+](Cc3ccccc3)ccc2-c2nc3ccccc3c3ccnc1c23`, the growth is -32.8% (active) in the assay with NCI-H23 lung; -92.2% (active) with NCI-H226 lung; -17.8% (active) in the assay with NCI-H322M lung; -27.2% (active) in the assay on HOP-62 NSCLC; -55% (active) in the assay on NCI-H460 lung; -45.4% (active) in the assay with HOP-92 NSCLC. Moreover, the growth with NCI-H522 lung was -66.3% (active); in the assay with A549/ATCC NSCLC, -26.1% (active); with 786-0 renal it was -5.78% (active); in the assay with COLO 205 colon, -90.1% (active); in the assay on DU-145 prostate, -89.5% (active); with K-562 leukemia, -6.85% (active). The growth is -95.7% (active) with MALME-3M melanoma; -14% (active) in the assay on MDA-MB-231 breast; -57.1% (active) in the assay on RXF 393 renal; -1.74% (active) in the assay with SF-268 CNS; -17.4% (active) in the assay on SF-295 CNS; -67.9% (active) in the assay on UACC-257 melanoma. In addition, the growth in the assay with M14 melanoma was -68.4% (active).
Consider `Cc1ccc(N)cc1F`, for which the growth with NCI-H23 lung was 94.6%; with NCI-H226 lung, 101%; in the assay on NCI-H322M lung it was 101%; in the assay on HOP-62 NSCLC it was 84.1%; in the assay with NCI-H460 lung, 108%; in the assay with HOP-92 NSCLC, 109%. For the same molecule, the growth was 88.8% in the assay with NCI-H522 lung; 99.8% in the assay with A549/ATCC NSCLC; 92.9% in the assay on 786-0 renal; 168% in the assay with COLO 205 colon; 109% in the assay with DU-145 prostate; 99.1% in the assay with K-562 leukemia. The growth was 93.5% with MALME-3M melanoma; 82% in the assay with MDA-MB-231 breast; 104% in the assay on RXF 393 renal; 98.6% in the assay with SF-268 CNS; 110% with SF-295 CNS; 100% in the assay with SF-539 CNS. In addition, the growth in the assay with M14 melanoma is 88.2%.
`COc1cccc(-c2nc3sccn3c2-c2ccnc(NCCCNS(=O)(=O)c3ccc(Cl)cc3)c2)c1`: the growth in the assay on NCI-H23 lung is 54.4%; in the assay with NCI-H226 lung, 42%; in the assay with NCI-H322M lung it was 74.4%; with HOP-62 NSCLC it was 88.7%; in the assay with NCI-H460 lung, 49.9%; in the assay on HOP-92 NSCLC it was 72%. The growth with NCI-H522 lung is 55.5%; in the assay on A549/ATCC NSCLC, 40.8%; with 786-0 renal it was 58.4%; in the assay with COLO 205 colon it was 44.9%; in the assay on DU-145 prostate it was 51.3%; in the assay with K-562 leukemia it was 29.4%. In addition, the growth was 74.1% in the assay with MALME-3M melanoma; 59.5% with MDA-MB-231 breast; 65.3% with RXF 393 renal; 44.2% in the assay with SF-268 CNS; 42.7% with SF-295 CNS; 66.7% with SF-539 CNS. In addition, the growth in the assay with UACC-257 melanoma was 59.4%; with M14 melanoma, 41.1%.
For the molecule `CC/C=C\C[C@H](O)C/C=C1/C(=O)C=C[C@@H]1C/C=C\CCCC(=O)OC(C)C`, the growth with NCI-H23 lung is -40.1% (active); in the assay with NCI-H226 lung, -39% (active); in the assay with NCI-H322M lung, -1.62% (active); in the assay with HOP-62 NSCLC, -44.2% (active); in the assay on NCI-H460 lung it was 0.788% (active); with HOP-92 NSCLC it was -0.165% (active). Moreover, the growth in the assay on NCI-H522 lung was -54.2% (active); in the assay with A549/ATCC NSCLC it was -39.2% (active); in the assay on 786-0 renal, -50.8% (active); with COLO 205 colon it was -73.8% (active); in the assay on DU-145 prostate it was 11.5%; in the assay on K-562 leukemia it was -7.12% (active). The growth in the assay on MALME-3M melanoma is -56.2% (active); in the assay on MDA-MB-231 breast, 7.13% (active); with RXF 393 renal, -82.7% (active); with SF-268 CNS it was 12.9%; with SF-295 CNS it was -24.7% (active); in the assay on UACC-257 melanoma, -51% (active). Besides, the growth with M14 melanoma is -31.3% (active).
